These results are taken from the antibiotic and cytotoxicity screens of Wong et al. (2023).

Structures are written as SMILES. The whole screen tested about 39,000 compounds, of which about 3,300 (8.5%) were called active. For the sample, actives were picked, then their nearest neighbours and some compounds at random.

For the assay, the system named is HepG2. The assay can be described thus: cytotoxicity call (relative viability < 0.9). The conditions noted are these: 10 µM.
Regarding `CN(C)C(=O)C[C@@H]1CC[C@@H]2[C@H](COC[C@@H](O)CN2S(=O)(=O)c2ccccc2)O1`, the cytotoxicity call is “inactive”.
For the compound `O=C(O)CN1C(=O)c2cccc3cccc(c23)C1=O`, the cytotoxicity call was “inactive”.
Take `COc1ccc(NC(=O)Nc2ccc3c(c2)C(=O)N([C@H](C)CO)C[C@@H](C)[C@@H](CN(C)C(=O)Cc2ccccc2)OCCCC[C@H](C)O3)cc1`: the cytotoxicity call is “inactive”.
`C[C@@H]1CCCCO[C@H](CN(C)Cc2ccc(C(=O)O)cc2)[C@@H](C)CN([C@@H](C)CO)C(=O)c2cc(NC(=O)Cc3ccccc3)ccc2O1`: the cytotoxicity call is “inactive”.
Turning to `C[C@@H]1CN([C@@H](C)CO)S(=O)(=O)c2ccc(C#CCN(C)C)cc2O[C@H]1CN(C)Cc1ccccc1F`, the cytotoxicity call is “inactive”.
`O=C(C[C@H]1CC[C@H]2[C@@H](COC[C@@H](O)CN2C(=O)Nc2ccc(Cl)c(Cl)c2)O1)NCc1ccncc1`: the cytotoxicity call is “inactive”.
`CCS(=O)(=O)N1C[C@]2(CN(C2)C(=O)c2ccc3c(c2)OCO3)c2c(n(c3cc(ccc23)OC)C)[C@H]1CO`: the cytotoxicity call was “inactive”.
On to `C[C@@H]1CN([C@@H](C)CO)C(=O)c2cc(NC(=O)Cc3ccccc3)ccc2O[C@@H]1CN(C)C(=O)Nc1cccc2ccccc12`, for which the cytotoxicity call was “inactive”.
For `C[C@H]1CCCCO[C@H](CN(C)Cc2ccc(C(F)(F)F)cc2)[C@@H](C)CN([C@@H](C)CO)C(=O)c2cc(NC(=O)Nc3ccc(F)cc3)ccc2O1`, the cytotoxicity call is “active”.
Turning to `C[C@H](CO)N1C[C@H](C)[C@H](CN(C)CC2CCCCC2)Oc2c(NC(=O)Nc3ccc(C(F)(F)F)cc3)cccc2C1=O`, the cytotoxicity call was “inactive”.
As for `C[C@@H]1CCCCO[C@@H](CN(C)C(=O)CCCN(C)C)[C@@H](C)CN([C@@H](C)CO)C(=O)c2cc(NC(=O)Nc3ccc(C(F)(F)F)cc3)ccc2O1`, the cytotoxicity call is “inactive”.
For `COc1cc(C=CC(=O)N2CCCCCCC2)cc(OC)c1OC`, the cytotoxicity call was “inactive”.
Regarding `NCCCN`, the cytotoxicity call is “inactive”.
The same measure for `Cc1ccc(Nc2c(-c3ccccc3)nc3ccccn23)cc1`: “inactive”.
The same measure for `COc1ccc(NC(=O)Nc2ccc3c(c2)C(=O)N([C@H](C)CO)C[C@H](C)[C@H](CN(C)C(=O)NC2CCCCC2)OCCCC[C@H](C)O3)cc1`: “inactive”; for `C[C@H](CO)N1C[C@H](C)[C@H](CN(C)C(=O)Nc2ccccc2)Oc2ccc(NC(=O)CCN3CCOCC3)cc2C1=O`: “inactive”.
As for `COc1ccc([C@@H](NC(=O)C2CCN(Cc3ccc(Oc4ccccc4)cc3)CC2)c2ccccc2C)cn1`, the entry is “inactive”; as for `C[C@H](CO)N1C[C@H](C)[C@H](CN(C)S(=O)(=O)c2ccc3c(c2)OCCCO3)OCc2cn(nn2)CCCC1=O`, “inactive”; as for `C[C@@H]1CCCCO[C@@H](CN(C)Cc2ccc(Cl)c(Cl)c2)[C@@H](C)CN([C@H](C)CO)C(=O)c2cc(NC(=O)NC3CCCCC3)ccc2O1`, “inactive”.
Consider `C[C@H]1CCCCO[C@@H](CN(C)Cc2ccc3c(c2)OCO3)[C@@H](C)CN([C@@H](C)CO)C(=O)c2cc(NC(=O)Nc3ccc(C(F)(F)F)cc3)ccc2O1`, for which the cytotoxicity call is “active”.
As for `Cc1noc(C)c1S(=O)(=O)Nc1cccc2c1O[C@H](CN(C)S(C)(=O)=O)[C@H](C)CN([C@H](C)CO)C2=O`, the cytotoxicity call is “inactive”.
In the case of `CC(C)CC#Cc1ccc2c(c1)O[C@H](CN(C)C(=O)NC1CCCC1)[C@@H](C)CN([C@H](C)CO)S2(=O)=O`, the cytotoxicity call was “inactive”.
As to `COc1ccc(S(=O)(=O)N(C)C[C@@H]2OCCCC[C@@H](C)Oc3ccc(NS(C)(=O)=O)cc3C(=O)N([C@@H](C)CO)C[C@H]2C)cc1`, the cytotoxicity call was “inactive”.
Take `C[C@H]1CN([C@@H](C)CO)C(=O)c2cc(NC(=O)Nc3ccc(F)cc3)ccc2O[C@@H]1CN(C)S(=O)(=O)c1cn(C)cn1`: the cytotoxicity call is “inactive”.
With `CC(C)c1cc(N2CC[C@@H](N)C2)nc(N)n1`, the cytotoxicity call is “inactive”.
As to `CCCN(C)C[C@@H]1OCCCC[C@@H](C)Oc2ccc(NC(=O)Nc3c(C)noc3C)cc2C(=O)N([C@H](C)CO)C[C@@H]1C`, the cytotoxicity call is “inactive”.
Turning to `C[C@H](CO)N1C[C@H](C)[C@H](CN(C)S(=O)(=O)c2ccc(F)cc2)Oc2ccc(NC(=O)C3CC3)cc2CC1=O`, the cytotoxicity call is “inactive”.
The same measure for `COc1ccc(S(=O)(=O)N(C)C[C@@H]2Oc3ccc(NC(=O)Nc4cc(Cl)cc(Cl)c4)cc3CC(=O)N([C@@H](C)CO)C[C@@H]2C)cc1Cl`: “active”; for `CNCCC(Oc1cccc2ccccc12)c1cccs1.Cl` (centres undefined): “active”.
With `O=C(C[C@@H]1CC[C@@H]2[C@H](COC[C@@H](O)CN2S(=O)(=O)c2ccc(Cl)cc2)O1)N[C@@H]1CCN(Cc2ccccc2)C1`, the cytotoxicity call is “inactive”.
On to `C[C@@H](N)CCc1ccc(Br)cc1`, for which the cytotoxicity call was “inactive”.
For `C[C@@H]1CCCCO[C@@H](CN(C)C(=O)CCCN(C)C)[C@H](C)CN([C@H](C)CO)C(=O)c2cc(NC(=O)Nc3cccc4ccccc34)ccc2O1`, the cytotoxicity call is “inactive”.
For the compound `C[C@H]1CN([C@@H](C)CO)C(=O)c2cc(NC(=O)CCCN(C)C)ccc2O[C@@H]1CN(C)S(=O)(=O)c1cn(C)cn1`, the cytotoxicity call is “inactive”.
As for `C[C@@H]1CN([C@H](C)CO)C(=O)c2cc(NC(=O)Nc3cccc4ccccc34)ccc2O[C@@H](C)CCCCO[C@@H]1CN(C)Cc1ccc(C(=O)O)cc1`, the cytotoxicity call was “inactive”.
As for `C[C@H](CO)N1C[C@H](C)[C@H](CN(C)CC2CC2)Oc2ccc(NS(=O)(=O)c3ccccc3)cc2CC1=O`, the entry is “inactive”.
Consider `C[C@@H]1CN([C@@H](C)CO)C(=O)c2cc(NC(=O)Nc3ccc4c(c3)OCO4)ccc2O[C@@H]1CN(C)C(=O)Nc1ccc(C(F)(F)F)cc1`, for which the cytotoxicity call is “inactive”.
For the compound `COc1ccc(S(=O)(=O)Nc2cccc3c2O[C@@H](CN(C)C(=O)Nc2c(C)noc2C)[C@H](C)CN([C@@H](C)CO)C3=O)cc1`, the cytotoxicity call is “inactive”.
In the case of `C=C[C@](C)(O)CC/C=C(\C)C(=O)O[C@@H]1[C@@H](O[C@@](C)(C=C)CC/C=C(\C)C(=O)O[C@H]2C[C@@]3(C(=O)O[C@H]4OC[C@@H](O[C@H]5O[C@@H](CO)[C@@H](O)[C@@H](O[C@H]6O[C@@H](CO)[C@@H](O[C@H]7O[C@@H](CO)[C@@H](O)[C@@H](O)[C@@H]7O)[C@@H](O)[C@@H]6O)[C@@H]5O)[C@@H](O)[C@@H]4O)[C@@H](O)C[C@@]4(C)C(=CC[C@H]5[C@@]6(C)CC[C@@H](O[C@H]7O[C@@H](CO)[C@@H](O[C@H]8O[C@@H](CO)[C@@H](O)[C@@H](O[C@H]9OC[C@@H](O)[C@@H](O)[C@@H]9O)[C@@H]8O)[C@@H](O)[C@@H]7O)C(C)(C)[C@@H]6CC[C@@]54C)[C@@H]3CC2(C)C)OC[C@@H](O)[C@H]1O`, the cytotoxicity call is “active”.
In the case of `COc1ccc(NC(=O)Nc2ccc3c(c2)CC(=O)N([C@@H](C)CO)C[C@H](C)[C@H](CN(C)Cc2ccc(Cl)c(Cl)c2)O3)cc1`, the cytotoxicity call is “active”.
On to `C[C@@H]1CN([C@H](C)CO)C(=O)c2cccc(NC(=O)Nc3ccc(F)cc3)c2O[C@H]1CN(C)Cc1ccc(C(F)(F)F)cc1`, for which the cytotoxicity call is “inactive”.
As for `c1ccc2c(CSc3nc4ccccc4s3)cccc2c1`, the cytotoxicity call was “inactive”.
Consider `CCNC(=O)c1coc(C)n1`, for which the cytotoxicity call is “inactive”.
Turning to `CC(Cc1ccc(O)c(O)c1)C(C)Cc1ccc(O)c(O)c1` (centres undefined), the cytotoxicity call was “inactive”.
